Test results from the supplement of paper PMC6411743.
± gives the standard deviation of the averaged measurements. The full data set covers some 6,500 targets. This sample favours those with the largest changes.

Columns and labels:
Experiment in all cases: NP40-soluble protein abundance relative to vehicle (solubility fold change) (ratio); higher = more soluble protein in presence of ATP
[1] = molecular target: T1, UniProt O95983|O95983-2|K7EIE8
T1 sequence (whole entry): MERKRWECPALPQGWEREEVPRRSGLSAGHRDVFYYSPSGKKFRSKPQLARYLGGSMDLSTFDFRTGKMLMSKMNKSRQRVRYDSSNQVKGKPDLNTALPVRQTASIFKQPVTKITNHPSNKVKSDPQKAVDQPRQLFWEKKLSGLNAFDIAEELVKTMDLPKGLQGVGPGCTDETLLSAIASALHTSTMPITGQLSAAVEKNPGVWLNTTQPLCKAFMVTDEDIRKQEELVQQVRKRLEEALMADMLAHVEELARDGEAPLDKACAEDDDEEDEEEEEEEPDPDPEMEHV
Outline: (§1)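 Eight concentrations, 0.1 to 10 mM, were tested on Jurkat crude lysate for 10 min at room temperature and then 3 min at 37 °C, in three independent experiments. The lysate was solubilised with 0.8% NP40 and benzonase, ultracentrifuged, and the supernatant TMT-labelled for LC-MS/MS. Each value is the fold change against the detergent-processed vehicle in its own replicate, from vsn-normalised intensities.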

UniProt P11177|P11177-2 = molecular target: T2, UniProt P11177|P11177-2
T2 sequence (whole entry): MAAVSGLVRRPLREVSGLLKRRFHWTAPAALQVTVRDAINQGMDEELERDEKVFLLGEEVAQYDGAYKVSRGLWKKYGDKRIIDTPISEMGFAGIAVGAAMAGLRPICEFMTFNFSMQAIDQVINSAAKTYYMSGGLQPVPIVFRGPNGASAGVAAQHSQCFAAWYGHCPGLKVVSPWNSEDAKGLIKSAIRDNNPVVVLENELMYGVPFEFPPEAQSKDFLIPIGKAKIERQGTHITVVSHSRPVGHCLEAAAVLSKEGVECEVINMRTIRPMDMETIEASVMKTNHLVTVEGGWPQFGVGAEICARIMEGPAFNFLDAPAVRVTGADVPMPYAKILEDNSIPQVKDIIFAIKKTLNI
Outline: as §1

[2] = molecular target: T3, UniProt P29728-2|A0A087X0V5|P29728
T3 sequence (whole entry): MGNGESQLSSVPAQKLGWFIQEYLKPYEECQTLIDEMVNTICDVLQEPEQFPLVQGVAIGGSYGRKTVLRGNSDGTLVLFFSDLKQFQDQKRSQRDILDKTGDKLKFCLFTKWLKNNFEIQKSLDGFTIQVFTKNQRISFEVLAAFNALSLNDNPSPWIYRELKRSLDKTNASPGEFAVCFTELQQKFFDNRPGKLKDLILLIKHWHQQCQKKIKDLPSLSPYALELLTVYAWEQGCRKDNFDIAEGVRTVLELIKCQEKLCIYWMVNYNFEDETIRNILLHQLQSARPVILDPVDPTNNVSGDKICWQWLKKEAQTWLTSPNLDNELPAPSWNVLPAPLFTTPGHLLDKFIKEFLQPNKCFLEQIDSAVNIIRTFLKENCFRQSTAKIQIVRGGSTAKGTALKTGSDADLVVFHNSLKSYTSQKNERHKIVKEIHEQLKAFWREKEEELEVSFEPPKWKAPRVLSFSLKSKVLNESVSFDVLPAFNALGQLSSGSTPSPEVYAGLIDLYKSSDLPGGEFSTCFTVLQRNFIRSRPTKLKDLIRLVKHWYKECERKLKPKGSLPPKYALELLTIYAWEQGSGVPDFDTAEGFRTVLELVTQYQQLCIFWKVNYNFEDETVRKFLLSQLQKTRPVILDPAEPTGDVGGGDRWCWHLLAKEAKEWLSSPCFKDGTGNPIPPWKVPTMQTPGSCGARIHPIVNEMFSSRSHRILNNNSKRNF
Outline: as §1

[3] = molecular target: T4, UniProt P52594|P52594-2|P52594-3|P52594-4
T4 sequence (whole entry): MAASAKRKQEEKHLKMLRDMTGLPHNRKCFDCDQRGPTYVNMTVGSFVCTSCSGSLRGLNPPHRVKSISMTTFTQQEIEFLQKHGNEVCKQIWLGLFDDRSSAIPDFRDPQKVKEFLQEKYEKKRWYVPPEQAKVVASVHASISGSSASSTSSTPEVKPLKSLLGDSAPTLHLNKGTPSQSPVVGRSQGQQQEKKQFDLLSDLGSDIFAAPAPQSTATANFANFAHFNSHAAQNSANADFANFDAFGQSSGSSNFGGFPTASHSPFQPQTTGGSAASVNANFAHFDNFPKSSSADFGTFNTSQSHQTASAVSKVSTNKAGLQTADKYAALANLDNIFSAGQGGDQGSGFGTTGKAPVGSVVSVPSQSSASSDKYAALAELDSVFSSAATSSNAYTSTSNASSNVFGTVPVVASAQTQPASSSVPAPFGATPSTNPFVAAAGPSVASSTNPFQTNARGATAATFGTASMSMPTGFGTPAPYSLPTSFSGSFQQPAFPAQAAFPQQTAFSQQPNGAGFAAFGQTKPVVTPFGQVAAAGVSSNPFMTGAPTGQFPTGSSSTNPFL
Outline: as §1

UniProt P52757|P52757-9 = molecular target: T5, UniProt P52757|P52757-9
T5 sequence (whole entry): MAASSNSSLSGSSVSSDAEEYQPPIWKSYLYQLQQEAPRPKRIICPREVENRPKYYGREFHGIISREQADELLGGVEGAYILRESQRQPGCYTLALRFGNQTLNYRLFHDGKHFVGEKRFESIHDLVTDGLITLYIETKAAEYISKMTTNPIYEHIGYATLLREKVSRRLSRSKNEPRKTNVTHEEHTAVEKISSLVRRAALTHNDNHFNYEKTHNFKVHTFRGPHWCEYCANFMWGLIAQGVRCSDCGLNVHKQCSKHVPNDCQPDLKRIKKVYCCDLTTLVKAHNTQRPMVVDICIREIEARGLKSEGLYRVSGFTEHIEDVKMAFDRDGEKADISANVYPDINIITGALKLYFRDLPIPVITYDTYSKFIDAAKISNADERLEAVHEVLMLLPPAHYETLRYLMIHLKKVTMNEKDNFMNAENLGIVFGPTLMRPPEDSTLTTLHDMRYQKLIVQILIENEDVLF
Outline: as §1

UniProt Q02040 = molecular target: T6, UniProt Q02040
T6 sequence (whole entry): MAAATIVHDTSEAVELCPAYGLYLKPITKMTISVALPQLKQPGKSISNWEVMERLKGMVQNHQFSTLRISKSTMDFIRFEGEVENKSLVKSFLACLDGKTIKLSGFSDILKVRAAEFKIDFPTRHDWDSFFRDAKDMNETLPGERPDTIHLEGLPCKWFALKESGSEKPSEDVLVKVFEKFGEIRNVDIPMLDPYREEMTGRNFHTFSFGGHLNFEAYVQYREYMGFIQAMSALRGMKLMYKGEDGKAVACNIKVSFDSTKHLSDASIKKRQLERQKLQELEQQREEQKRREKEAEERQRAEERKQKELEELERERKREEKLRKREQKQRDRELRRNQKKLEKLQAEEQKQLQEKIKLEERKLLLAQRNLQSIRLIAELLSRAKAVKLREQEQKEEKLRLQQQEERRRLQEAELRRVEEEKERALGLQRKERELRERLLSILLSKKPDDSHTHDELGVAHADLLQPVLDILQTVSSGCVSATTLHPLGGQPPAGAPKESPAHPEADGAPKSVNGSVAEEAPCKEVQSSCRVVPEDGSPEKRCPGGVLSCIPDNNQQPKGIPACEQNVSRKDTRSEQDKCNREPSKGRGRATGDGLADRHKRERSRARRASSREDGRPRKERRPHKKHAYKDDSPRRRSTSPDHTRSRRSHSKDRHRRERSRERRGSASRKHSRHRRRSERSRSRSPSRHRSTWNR
Outline: as §1

YWHAZ = molecular target: T7, YWHAZ (UniProt P63104)
T7 sequence (whole entry): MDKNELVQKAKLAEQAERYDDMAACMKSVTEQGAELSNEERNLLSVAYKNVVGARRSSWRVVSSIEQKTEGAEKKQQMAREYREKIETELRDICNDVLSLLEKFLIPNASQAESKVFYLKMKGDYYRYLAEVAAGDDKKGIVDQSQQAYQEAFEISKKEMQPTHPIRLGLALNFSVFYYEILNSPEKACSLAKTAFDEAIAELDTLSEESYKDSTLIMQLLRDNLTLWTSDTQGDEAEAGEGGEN
Outline: as §1

**Q.** For Nc1ncnc2c1ncn2[C@@H]1O[C@H](COP(=O)(O)OP(=O)(O)OP(=O)(O)O)[C@@H](O)[C@H]1O [adenosine triphosphate], which NP40-soluble protein abundance ([1]; concentration: 6mM) is on record?
**A.** 1.02 ± 0.16

**Q.** And the NP40-soluble protein abundance ([1]; concentration: 8mM)?
**A.** 1.01 ± 0.065

**Q.** What about the NP40-soluble protein abundance ([1]; concentration: 10mM) of the same compound?
**A.** 0.92 ± 0.082

**Q.** What about the NP40-soluble protein abundance (UniProt P11177|P11177-2; concentration: 1mM) of the same compound?
**A.** 1.14 ± 0.069

**Q.** And the NP40-soluble protein abundance (UniProt P11177|P11177-2; concentration: 2mM)?
**A.** 1.04 ± 0.041

**Q.** What about the NP40-soluble protein abundance (UniProt P11177|P11177-2; concentration: 4mM) of the same compound?
**A.** 1 ± 0.05

**Q.** What about the NP40-soluble protein abundance (UniProt P11177|P11177-2; concentration: 6mM) of the same compound?
**A.** 1.02 ± 0.18

**Q.** What about the NP40-soluble protein abundance (UniProt P11177|P11177-2; concentration: 8mM) of the same compound?
**A.** 1.05 ± 0.14

**Q.** And the NP40-soluble protein abundance (UniProt P11177|P11177-2; concentration: 10mM)?
**A.** 1.02 ± 0.12

**Q.** And the NP40-soluble protein abundance ([2]; concentration: 1mM)?
**A.** 1.73 ± 0.11

**Q.** And the NP40-soluble protein abundance ([2]; concentration: 2mM)?
**A.** 1.65 ± 0.019

**Q.** What about the NP40-soluble protein abundance ([2]; concentration: 4mM) of the same compound?
**A.** 1.7 ± 0.046

**Q.** And the NP40-soluble protein abundance ([2]; concentration: 6mM)?
**A.** 1.55 ± 0.12

**Q.** And the NP40-soluble protein abundance ([2]; concentration: 8mM)?
**A.** 1.74 ± 0.042

**Q.** And the NP40-soluble protein abundance ([2]; concentration: 10mM)?
**A.** 1.68 ± 0.047

**Q.** What about the NP40-soluble protein abundance ([3]; concentration: 1mM) of the same compound?
**A.** 0.945 ± 0.033

**Q.** And the NP40-soluble protein abundance ([3]; concentration: 2mM)?
**A.** 0.961 ± 0.012

**Q.** And the NP40-soluble protein abundance ([3]; concentration: 4mM)?
**A.** 0.963 ± 0.019

**Q.** And the NP40-soluble protein abundance ([3]; concentration: 6mM)?
**A.** 0.987 ± 0.037

**Q.** And the NP40-soluble protein abundance ([3]; concentration: 8mM)?
**A.** 0.93 ± 0.052

**Q.** And the NP40-soluble protein abundance ([3]; concentration: 10mM)?
**A.** 0.918 ± 0.033

**Q.** What about the NP40-soluble protein abundance (UniProt P52757|P52757-9; concentration: 1mM) of the same compound?
**A.** 0.952 ± 0.13

**Q.** What about the NP40-soluble protein abundance (UniProt P52757|P52757-9; concentration: 2mM) of the same compound?
**A.** 0.971 ± 0.14

**Q.** And the NP40-soluble protein abundance (UniProt P52757|P52757-9; concentration: 4mM)?
**A.** 1 ± 0.23

**Q.** What about the NP40-soluble protein abundance (UniProt P52757|P52757-9; concentration: 6mM) of the same compound?
**A.** 0.948 ± 0.094

**Q.** What about the NP40-soluble protein abundance (UniProt P52757|P52757-9; concentration: 8mM) of the same compound?
**A.** 0.989 ± 0.091

**Q.** And the NP40-soluble protein abundance (UniProt P52757|P52757-9; concentration: 10mM)?
**A.** 0.983 ± 0.12

**Q.** What about the NP40-soluble protein abundance (UniProt Q02040; concentration: 1mM) of the same compound?
**A.** 1.4 ± 0.24

**Q.** And the NP40-soluble protein abundance (UniProt Q02040; concentration: 2mM)?
**A.** 1.56 ± 0.34

**Q.** What about the NP40-soluble protein abundance (UniProt Q02040; concentration: 4mM) of the same compound?
**A.** 1.8 ± 0.45

**Q.** What about the NP40-soluble protein abundance (UniProt Q02040; concentration: 6mM) of the same compound?
**A.** 2.02 ± 0.41

**Q.** What about the NP40-soluble protein abundance (UniProt Q02040; concentration: 8mM) of the same compound?
**A.** 2.19 ± 0.54

**Q.** What about the NP40-soluble protein abundance (UniProt Q02040; concentration: 10mM) of the same compound?
**A.** 2.43 ± 0.62

**Q.** And the NP40-soluble protein abundance (YWHAZ; concentration: 1mM)?
**A.** 0.892 ± 0.2

**Q.** And the NP40-soluble protein abundance (YWHAZ; concentration: 2mM)?
**A.** 0.94 ± 0.045

**Q.** What about the NP40-soluble protein abundance (YWHAZ; concentration: 4mM) of the same compound?
**A.** 0.896 ± 0.025

**Q.** And the NP40-soluble protein abundance (YWHAZ; concentration: 6mM)?
**A.** 0.918 ± 0.17

**Q.** What about the NP40-soluble protein abundance (YWHAZ; concentration: 8mM) of the same compound?
**A.** 0.8927 ± 0.0068

**Q.** And the NP40-soluble protein abundance (YWHAZ; concentration: 10mM)?
**A.** 0.819 ± 0.066
